± gives the standard deviation of the averaged measurements.
Tests used:
[1] = test system: Saccharomyces cerevisiae BY4741 SeMeCo community; experiment: mean cell size (pixel area) (pixels); higher = larger cells; details: 10 µM; 24 h; SM minimal medium
Procedure, shortened: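 A fluorescent Saccharomyces cerevisiae BY4741 community carrying four plasmids was used, with each plasmid complementing one auxotrophy and bearing a fluorescent marker. An overnight preculture at OD600 = 1.0 was diluted to OD600 = 0.3, and 70 µl went into 384-well plates acoustically predosed with drug (final 10 µM) in SM medium for 24 h. After paraformaldehyde fixation, cells were imaged by automated confocal microscopy and analysed in Harmony, giving the mean cell pixel area per well. Each value is the average of 3 replicates. Same SeMeCo high-content imaging drug screen: Selleck FDA-approved drugs at 10 µM, 24 h in SM medium, 384-well plates, 3 replicates.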

[2] = test system: Saccharomyces cerevisiae BY4741 SeMeCo community; experiment: z-score of prototroph abundance vs DMSO median; higher = larger share of this subpopulation than in DMSO controls; details: 10 µM; 24 h; SM minimal medium; subpopulation (auxotrophy): Prototroph
Procedure, shortened: (§1)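 A Saccharomyces cerevisiae BY4741 community carried four plasmids, each restoring one auxotrophy and encoding a distinct fluorescent protein. It was pre-grown overnight to OD600 1.0, diluted to 0.3, and 70 µl was added to 384-well plates acoustically predosed with library drugs (10 µM final), then grown 24 h in minimal SM medium. Cells were paraformaldehyde-fixed and imaged by automated confocal microscopy, with single-auxotroph fluorescent strains setting thresholds and autofluorescence correction. Each subpopulation's abundance was scored as a z-score against the vehicle-well median.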

[3] = test system: Saccharomyces cerevisiae BY4741 SeMeCo community; experiment: z-score of subpopulation abundance vs DMSO median, subpopulation auxotrophic for M; higher = larger share of this subpopulation than in DMSO controls; details: 10 µM; 24 h; SM minimal medium; subpopulation (auxotrophy): M
Procedure, shortened: as §1

[4] = test system: Saccharomyces cerevisiae BY4741 SeMeCo community; experiment: z-score of subpopulation abundance vs DMSO median, subpopulation auxotrophic for U; higher = larger share of this subpopulation than in DMSO controls; details: 10 µM; 24 h; SM minimal medium; subpopulation (auxotrophy): U
Procedure, shortened: as §1

[5] = test system: Saccharomyces cerevisiae BY4741 SeMeCo community; experiment: z-score of subpopulation abundance vs DMSO median, subpopulation auxotrophic for H; higher = larger share of this subpopulation than in DMSO controls; details: 10 µM; 24 h; SM minimal medium; subpopulation (auxotrophy): H
Procedure, shortened: as §1

[6] = test system: Saccharomyces cerevisiae BY4741 SeMeCo community; experiment: z-score of subpopulation abundance vs DMSO median, subpopulation auxotrophic for LU; higher = larger share of this subpopulation than in DMSO controls; details: 10 µM; 24 h; SM minimal medium; subpopulation (auxotrophy): LU
Procedure, shortened: as §1

[7] = test system: Saccharomyces cerevisiae BY4741 SeMeCo community; experiment: z-score of subpopulation abundance vs DMSO median, subpopulation auxotrophic for LM; higher = larger share of this subpopulation than in DMSO controls; details: 10 µM; 24 h; SM minimal medium; subpopulation (auxotrophy): LM
Procedure, shortened: as §1

[8] = test system: Saccharomyces cerevisiae BY4741 SeMeCo community; experiment: z-score of subpopulation abundance vs DMSO median, subpopulation auxotrophic for HM; higher = larger share of this subpopulation than in DMSO controls; details: 10 µM; 24 h; SM minimal medium; subpopulation (auxotrophy): HM
Procedure, shortened: as §1

[9] = test system: Saccharomyces cerevisiae BY4741 SeMeCo community; experiment: z-score of subpopulation abundance vs DMSO median, subpopulation auxotrophic for UM; higher = larger share of this subpopulation than in DMSO controls; details: 10 µM; 24 h; SM minimal medium; subpopulation (auxotrophy): UM
Procedure, shortened: as §1

[10] = test system: Saccharomyces cerevisiae BY4741 SeMeCo community; experiment: z-score of subpopulation abundance vs DMSO median, subpopulation auxotrophic for HL; higher = larger share of this subpopulation than in DMSO controls; details: 10 µM; 24 h; SM minimal medium; subpopulation (auxotrophy): HL
Procedure, shortened: as §1

[11] = test system: Saccharomyces cerevisiae BY4741 SeMeCo community; experiment: z-score of subpopulation abundance vs DMSO median, subpopulation auxotrophic for HLU; higher = larger share of this subpopulation than in DMSO controls; details: 10 µM; 24 h; SM minimal medium; subpopulation (auxotrophy): HLU
Procedure, shortened: as §1

[12] = test system: Saccharomyces cerevisiae BY4741 SeMeCo community; experiment: z-score of subpopulation abundance vs DMSO median, subpopulation auxotrophic for HLM; higher = larger share of this subpopulation than in DMSO controls; details: 10 µM; 24 h; SM minimal medium; subpopulation (auxotrophy): HLM
Procedure, shortened: as §1

[13] = test system: Saccharomyces cerevisiae BY4741 SeMeCo community; experiment: z-score of subpopulation abundance vs DMSO median, subpopulation auxotrophic for HUM; higher = larger share of this subpopulation than in DMSO controls; details: 10 µM; 24 h; SM minimal medium; subpopulation (auxotrophy): HUM
Procedure, shortened: as §1

[14] = test system: Saccharomyces cerevisiae BY4741 SeMeCo community; experiment: z-score of subpopulation abundance vs DMSO median, subpopulation auxotrophic for LUM; higher = larger share of this subpopulation than in DMSO controls; details: 10 µM; 24 h; SM minimal medium; subpopulation (auxotrophy): LUM
Procedure, shortened: as §1

[15] = test system: Saccharomyces cerevisiae BY4741 SeMeCo community; experiment: z-score of subpopulation abundance vs DMSO median, subpopulation auxotrophic for HLUM; higher = larger share of this subpopulation than in DMSO controls; details: 10 µM; 24 h; SM minimal medium; subpopulation (auxotrophy): HLUM
Procedure, shortened: as §1

[16] = test system: Saccharomyces cerevisiae BY4741 SeMeCo community; experiment: z-score of subpopulation abundance vs DMSO median, subpopulation auxotrophic for HU; higher = larger share of this subpopulation than in DMSO controls; details: 10 µM; 24 h; SM minimal medium; subpopulation (auxotrophy): HU
Procedure, shortened: as §1

SMILES: Nc1nc(=O)[nH]cc1F [Flucytosine]
- mean cell size [1]: 13.9 ± 0.19
- z-score of prototroph abundance [2]: -10.3
- z-score of subpopulation abundance [3]: -3.75
- z-score of subpopulation abundance [4]: 0.5
- z-score of subpopulation abundance [5]: 17.8
- z-score of subpopulation abundance [6]: 0.49
- z-score of subpopulation abundance [7]: -4.29
- z-score of subpopulation abundance [8]: 17.8
- z-score of subpopulation abundance [9]: 1.6
- z-score of subpopulation abundance [10]: 13.2
- z-score of subpopulation abundance [11]: 1.33
- z-score of subpopulation abundance [12]: 35.5
- z-score of subpopulation abundance [13]: 10.3
- z-score of subpopulation abundance [14]: 4.96
- z-score of subpopulation abundance [15]: 38.3

SMILES: COc1ccc2cc(CCC(C)=O)ccc2c1 [Nabumetone]
- mean cell size [1]: 12.5 ± 0.13
- z-score of prototroph abundance [2]: 1
- z-score of subpopulation abundance [3]: 0.05
- z-score of subpopulation abundance [4]: 0.54
- z-score of subpopulation abundance [5]: -1.58
- z-score of subpopulation abundance [6]: -0.78
- z-score of subpopulation abundance [7]: -1.42
- z-score of subpopulation abundance [8]: -0.96
- z-score of subpopulation abundance [16]: -0.64
- z-score of subpopulation abundance [9]: -0.41
- z-score of subpopulation abundance [11]: -0.94
- z-score of subpopulation abundance [12]: -0.91
- z-score of subpopulation abundance [13]: -0.22
- z-score of subpopulation abundance [15]: -1.51

SMILES: CC1=C(C(=O)O)N2C(=O)[C@@H](NC(=O)[C@H](N)c3ccc(O)cc3)[C@H]2SC1 [Cefadroxil hydrate]
- mean cell size [1]: 12.1 ± 0.2
- z-score of prototroph abundance [2]: 0.8
- z-score of subpopulation abundance [3]: -0.99
- z-score of subpopulation abundance [4]: -0.62
- z-score of subpopulation abundance [5]: 0.01
- z-score of subpopulation abundance [6]: -0.23
- z-score of subpopulation abundance [8]: -0.79
- z-score of subpopulation abundance [16]: -0.04
- z-score of subpopulation abundance [9]: -0.45
- z-score of subpopulation abundance [10]: -0.19
- z-score of subpopulation abundance [11]: -0.42
- z-score of subpopulation abundance [12]: -0.45
- z-score of subpopulation abundance [13]: -0.39
- z-score of subpopulation abundance [14]: -0.5
- z-score of subpopulation abundance [15]: -0.33

SMILES: CC1=C(C(=O)O)N2C(=O)[C@@H](NC(=O)[C@H](N)c3ccccc3)[C@H]2SC1 [Cephalexin]
- mean cell size [1]: 12 ± 0.24
- z-score of prototroph abundance [2]: -0.14
- z-score of subpopulation abundance [3]: 1.37
- z-score of subpopulation abundance [4]: -1.02
- z-score of subpopulation abundance [5]: 0.56
- z-score of subpopulation abundance [6]: -0.21
- z-score of subpopulation abundance [7]: 0.35
- z-score of subpopulation abundance [8]: 1.28
- z-score of subpopulation abundance [9]: -0.17
- z-score of subpopulation abundance [10]: 0.67
- z-score of subpopulation abundance [11]: -0.6
- z-score of subpopulation abundance [12]: -0.53
- z-score of subpopulation abundance [13]: 0.41
- z-score of subpopulation abundance [14]: -0.42
- z-score of subpopulation abundance [15]: -0.42

SMILES: Clc1ccc(COC(Cn2ccnc2)c2ccc(Cl)cc2Cl)c(Cl)c1 (stereo not given) [Miconazole]
- z-score of prototroph abundance [2]: -9.47
- z-score of subpopulation abundance [3]: -7.11
- z-score of subpopulation abundance [4]: 2.67
- z-score of subpopulation abundance [6]: 4.36
- z-score of subpopulation abundance [7]: -1.8
- z-score of subpopulation abundance [8]: 0.94
- z-score of subpopulation abundance [16]: 22.4
- z-score of subpopulation abundance [9]: 1.59
- z-score of subpopulation abundance [10]: 7.22
- z-score of subpopulation abundance [11]: 11.1
- z-score of subpopulation abundance [12]: 12.2
- z-score of subpopulation abundance [13]: 6.04
- z-score of subpopulation abundance [14]: 0.67
- z-score of subpopulation abundance [15]: 9.68

SMILES: CC1(C)S[C@@H]2[C@H](NC(=O)[C@H](N)c3ccccc3)C(=O)N2[C@H]1C(=O)O [Ampicillin Trihydrate]
- mean cell size [1]: 12.4 ± 0.33
- z-score of subpopulation abundance [3]: -0.37
- z-score of subpopulation abundance [4]: -0.13
- z-score of subpopulation abundance [5]: 0.41
- z-score of subpopulation abundance [6]: -0.05
- z-score of subpopulation abundance [7]: 0.29
- z-score of subpopulation abundance [8]: -0.06
- z-score of subpopulation abundance [16]: -0.36
- z-score of subpopulation abundance [9]: -0.18
- z-score of subpopulation abundance [10]: -0.3
- z-score of subpopulation abundance [11]: -0.22
- z-score of subpopulation abundance [12]: 0.52
- z-score of subpopulation abundance [13]: 0.13
- z-score of subpopulation abundance [14]: 0.23

SMILES: NC12CC3CC(CC(C3)C1)C2 [Amantadine]
- mean cell size [1]: 12 ± 0.17
- z-score of prototroph abundance [2]: 0
- z-score of subpopulation abundance [3]: -0.63
- z-score of subpopulation abundance [6]: 0.79
- z-score of subpopulation abundance [7]: 0.28
- z-score of subpopulation abundance [8]: -0.03
- z-score of subpopulation abundance [16]: -0.15
- z-score of subpopulation abundance [9]: 0.12
- z-score of subpopulation abundance [10]: -0.09
- z-score of subpopulation abundance [11]: 0.22
- z-score of subpopulation abundance [12]: -0.36
- z-score of subpopulation abundance [13]: 0.47
- z-score of subpopulation abundance [14]: -0.04

— the supplement of paper PMC8975748
